Test [1] can be described thus: Viability qHTS for spleen associated tyrosine kinase inhibitor (SYKi) naive MV4-11 cells (AID 1963823). Further: nearly all actives have a fitted effect of over 40% in size. The gist of the method:
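CellTiter-Glo luminescence, 10 min room-temperature incubation, gave viability. Cells: naive MV4-11 (500/well), treated 72 hr at 37 C, 5% CO2.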

Test [2] in a line: Viability qHTS for spleen associated tyrosine kinase inhibitor (SYKi) drug resistant MV4-11 cells (AID 1963824). Further: nearly all actives have a fitted effect of over 35% in size. The gist of the method: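 SYK-inhibitor-resistant MV4-11 AML cells were seeded at 500 per well onto compound and cultured 72 hours (37 °C, 5% CO2). CellTiter-Glo was then added, and after 10 min at room temperature, luminescence gave viability.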
On the technique in general: In qHTS, concentration-response curves come from the screen itself.

Test [3] can be described thus: Quantitative highthroughput screen to assess conditional lethalithy of NOMO1 cells grown in RPMI1640 with untreated serum (RPMI+s) (AID 1963876). Further: nearly all actives have a fitted effect of over 35% in size.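 On Viability: 100% = DMSO wells and 0% = empty wells without cells.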 The gist of the method:
(§1)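 Each medium arm—HPLM with 10% dialyzed FBS, or RPMI1640 with 5 mM glucose and 10% untreated or dialyzed FBS—was screened against an 11-point, 3-fold compound titration for 48 h at 37 °C, with CellTiter-Glo luminescence as endpoint.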

The nature of test [4]: Quantitative highthroughput screen to assess conditional lethalithy of NOMO1 cells grown in Human Plasma-Like Medium with dialyzed fetal bovine serum (HPLM+ds) (AID 1963878). Further: nearly all actives have a fitted effect of over 35% in size.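 On Viability: 100% = DMSO wells and 0% = empty wells on each plate.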 In short, it runs like this:
as §1

The nature of test [5]: Quantitative highthroughput screen to assess conditional lethalithy of P12 Ichikawa cells grown in RPMI1640 with dialyzed fetal bovine serum (RPMI+ds) (AID 1963880). Further: nearly all actives have a fitted effect of over 35% in size.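 On Viability: 100% = DMSO wells and 0% = empty wells on each plate.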 The conditions noted are these: Potency: P12-Ichikawa viability. The gist of the method:
as §1

The nature of test [6]: Quantitative highthroughput screen to assess conditional lethalithy of P12 Ichikawa cells grown in RPMI1640 with untreated serum (RPMI+s) (AID 1963881). Further: nearly all actives have a fitted effect of over 35% in size.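 On Viability: series mostly up to about 46 µM; 100% = DMSO wells and 0% = empty wells without cells.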 The conditions noted are these: Potency: viability. The gist of the method: as §1
Test [7] is described as follows: Quantitative highthroughput screen to assess conditional lethalithy of SEM cells grown in RPMI1640 with unreated serum (RPMI+s) (AID 1963883). Further: nearly all actives have a fitted effect of over 35% in size.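 On Viability: 100% = DMSO wells and 0% = empty wells without cells.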 The gist of the method:
as §1

Test [8] can be described thus: Quantitative highthroughput screen to assess conditional lethalithy of SEM cells grown in RPMI1640 with dialyzed fetal bovine serum (RPMI+ds) (AID 1963884). Further: nearly all actives have a fitted effect of over 35% in size.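 On Viability: series mostly up to about 46 µM; 100% = DMSO control wells and 0% = empty wells without cells.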 In short, it runs like this:
as §1

The nature of test [9]: Cellular viability qHTS for adrenocortical cancer (ACC) cell line SW-13 (AID 1963989). Further: nearly all actives have a fitted effect of over 65% in size.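 On activity (max response): cells grown in serum-free medium with ITS supplement; on the % scale 0 is the no-effect control and ±100 the full control effect.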 As to conditions: SW-13 ACC cells viability, CellTiter-Glo, 48 h; activity (max response): stronger effect = lower value. The gist of the method: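 Compound titrations (up to 46 uM final, in DMSO) were applied to SW-13 cells for 48 h at 37C/5% CO2. Reading used CellTiter-Glo after 20 min at room temperature; fitted curves yielded IC50 and efficacy.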

A short description of test [10]: Cellular viability qHTS for adrenocortical cancer (ACC) cell line NCI-H295R (AID 1963990). Further: nearly all actives have a fitted effect of over 60% in size. The gist of the method: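 Readout: CellTiter-Glo luminescence, 20 min RT. Exposure: 48 h, 37C/5% CO2. Cells: NCI-H295R, ITS-DMEM serum-free. Range: up to 46 uM. Analysis: 4PL fit, IC50 plus efficacy.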
A short description of test [11]: Quantitative highthroughput screen to assess conditional lethalithy of P12 Ichikawa cells grown in Human Plasma-Like Medium with dialyzed fetal bovine serum (HPLM+ds) (AID 1963879). Further: nearly all actives have a fitted effect of over 35% in size. On Viability: series mostly up to about 46 µM. The conditions noted are these: Potency: viability. In short, it runs like this:
as §1

Test [12] is described as follows: Quantitative highthroughput screen to assess conditional lethalithy of SEM cells grown in Human Plasma-Like Medium with dialyzed fetal bovine serum (HPLM+ds) (AID 1963882). Further: nearly all actives have a fitted effect of over 35% in size. On Viability: series mostly up to about 46 µM. The gist of the method: as §1

SMILES strings stand for the structures. “And” between values parts separate entries of the source, which are not always exact repeats. Identical values can stand only once. Results filed as inconclusive are left out. Some structures have more than one record in an assay (separate samples or runs), and their calls can disagree. The source made the active and inactive calls. The call rests on the fitted dose curve; in most records, active means well fitted curve in the direction sought with a large enough effect; inconclusive means small, poorly fitted or top-dose-only effect, or another doubt; inactive means no such curve, though single readings can be large; an effect the other way counts as inactive or inconclusive.
Potency means the concentration at half of the fitted maximal effect.

`COc1ccc(C(=O)CC(=O)c2ccc(C(C)(C)C)cc2)cc1`: the Potency entry was “inactive and 14.8 µM (active)” in [1]; “inactive and 16.6 µM (active)” in [2]. Besides, the Potency entry in test [3], in [4], in test [5], in test [6], in test [7] and in test [8] was “inactive” throughout. Further, the Potency result in test [10] is “inactive”. Besides, the activity (max response) in test [9] is 8.41% (inactive) and -10.7% (inactive).
For the compound `CNC(=O)c1ccc(Nc2ncc(C(F)(F)F)c(NCc3nccnc3N(C)S(C)(=O)=O)n2)cc1`, the Potency was 130 nM (active) and 332 nM (active) in [1]; 291 nM (active) and 525 nM (active) in test [2]; 1.48 µM (active) in [12]; 1.05 µM (active) in [7]; 0.933 µM (active) in test [8]; 7.94 µM (active) in test [10]. Moreover, the Potency entry in [3], in test [11], in test [5] and in test [6] was “inactive” in each case.
Take `CN(C)c1ccc(C2Nc3ccc4ccccc4c3C3=C2C(=O)CC(C)(C)C3)cc1Br` (stereo not given): the Potency entry in test [1], in test [3], in test [4], in [5], in test [6] and in test [12] was “inactive” in each case. For the same compound, the Potency result in test [7], in [8] and in test [10] was “inactive” throughout. Also, the Potency in test [2] was 14.8 µM (active). Further, in [9], the activity (max response) was -5.19% (inactive).
Turning to `Cc1cn[nH]c1`, the Potency entry in [1], in [3], in [5], in [6], in [8] and in [10] was “inactive” throughout. The Potency entry in test [2] is “inactive and 18.6 µM (active)”; in test [4], 16.6 µM (active). Besides, the activity (max response) in test [9] is 12.7% (inactive) and 11.3% (inactive).
With `NC(CO)(CO)CCc1ccc(Sc2cccc(OCc3ccccc3)c2)cc1Cl`, the Potency was 7.42 µM (active) in test [1]; 3.72 µM (active) in test [2]; 13.2 µM (active) in [3]; 7.43 µM (active) in test [4]; 7.43 µM (active) in test [11]; 14.8 µM (active) in [5]. The Potency was 10.5 µM (active) in test [6] and 3.98 µM (active) in [10].
Take `OCc1ccc(-c2ccc(-c3ccc(CO)s3)o2)s1`: the Potency is 1.18 µM (active) in [1] and 0.833 µM (active) in [2]. Further, the Potency result in test [3], in test [4], in test [11], in test [6], in [12] and in test [7] was “inactive” in each case. In test [8], the Potency entry is “inactive”. For the same compound, in test [9], the activity (max response) was -9.77% (inactive).
In the case of `CC1CCN(c2cc(N3CCN(C)CC3)ccc2NC(=O)c2cc(C#N)c[nH]2)CC1`, the figures for the Potency in test [1] and in [2] were 5.25 µM (active) and 11.8 µM (active), respectively. Besides, the Potency result in test [3], in test [11], in test [5], in [6], in [12] and in [7] was “inactive” throughout. For the same compound, the Potency result in test [8] and in test [10] was “inactive” throughout. Also, in [9], the activity (max response) is -21.1% (inactive).
As for `Clc1ccc(C(Cn2ccnc2)OCc2ccsc2Cl)c(Cl)c1` (stereo not given), the Potency in [1] is 8.33 µM (active); in test [2], 9.34 µM (active); in test [9] it was 18.4 µM (active); in test [10] it was 31.6 µM (active). Further, the Potency entry in [3] and in test [4] was “inactive” in each case.
Take `CCC(C)(C)C(=O)O[C@H]1C[C@@H](C)C=C2C=C[C@H](C)[C@H](CC[C@@H]3C[C@@H](O)CC(=O)O3)[C@H]21`: the Potency in test [1] was 8.41 µM (active) and 9.34 µM (active); in [2], 2.99 µM (active) and 3.72 µM (active); in test [3], 20.9 µM (active); in test [4] it was 18.7 µM (active); in test [6] it was 14.8 µM (active); in test [10] it was “inactive and 17.8 µM (active)”. Also, in [9], the activity (max response) was -9.24% (inactive) and -17.2% (inactive).
As for `Cc1nc2cnc3ccc(C#Cc4cccnc4)cc3c2n1-c1ccc(C(C)(C)C#N)cc1`, the Potency in [1] is 8.2 µM (active) and 235 nM (active); in test [2], 8.2 µM (active) and 332 nM (active); in test [3] it was 1.32 µM (active); in test [4], 0.209 µM (active); in test [7], 0.132 µM (active); in test [8], 0.209 µM (active). For the same compound, in test [10], the Potency is 0.891 µM (active).
As for `Cc1ccc(NC(=O)c2ccc(CN3CCN(C)CC3)cc2)cc1Nc1nc(-c2cccnc2)cs1`, the Potency in test [1] was 11.6 µM (active) and 14.8 µM (active); in test [2] it was 13 µM (active) and 13.2 µM (active); in test [4], 0.372 µM (active); in test [9] it was 25.1 µM (active); in test [10], 22.4 µM (active). The Potency result in test [3] is “inactive”.
On to `O=C(C1CCCCC1)N1CC(=O)N2CCc3ccccc3C2C1` (stereo not given), for which the Potency result in test [1], in test [2], in test [3], in test [4] and in [10] was “inactive” each time. In addition, the Potency in test [7] was 0.332 µM (active). Also, in [9], the activity (max response) is -9.94% (inactive) and -6.75% (inactive).
As to `COc1cc2c(cc1OC)[C@@H]1C(=O)c3ccc4c(c3O[C@@H]1CO2)C=CC(C)(C)O4`, the Potency in test [1] is 103 nM (active) and 93.4 nM (active); in test [2], 146 nM (active) and 166 nM (active); in [3], 23.5 µM (active); in test [4], 20.9 µM (active); in test [5] it was 18.7 µM (active); in test [6] it was 6.62 µM (active). For the same compound, the Potency in test [7] is 2.64 µM (active); in test [8], 16.6 µM (active); in test [9], 0.178 µM (active); in test [10] it was 20 µM (active).
For `COc1cc2nccc(Oc3ccc(NC(=O)Nc4ccc(F)cc4F)c(F)c3)c2cc1OC`, the Potency was 0.0231 µM (active) in test [1]; 0.0517 µM (active) in test [2]; 23.5 µM (active) in [11]; 0.0105 µM (active) in test [12]; 0.209 µM (active) in [7]. The Potency result in test [3] and in test [4] was “inactive” in each case. Also, the activity (max response) in test [9] was -11.6% (inactive).

The values above are taken from PubChem BioAssay (NCATS).
